Holding throughout (assay): NCI-60 one-dose screen, 48 h (100 = growth as untreated, 0 = no growth, -100 = all killed)
Holding throughout (conditions): 10 µM unless noted

Experiment [1] has as its system SK-MEL-2 melanoma.
In experiment [2] the test system is EKVX NSCLC.
For experiment [3], the system named is SN12C renal.
Experiment [4] concerns UO-31 renal.
The subject of experiment [5] is TK-10 renal.
The test system of experiment [6] is ACHN renal.
The subject of experiment [7] is CAKI-1 renal.
The subject of experiment [8] is A498 renal.
Experiment [9] relates to MOLT-4 leukemia.
The test system of experiment [10] is SR leukemia.
Experiment [11] has as its system RPMI-8226 leukemia.
Experiment [12] has as its system OVCAR-8 ovarian.
Experiment [13] concerns OVCAR-5 ovarian.
The test system of experiment [14] is OVCAR-4 ovarian.
Experiment [15] deals with SK-OV-3 ovarian.
The test system of experiment [16] is IGROV1 ovarian.
The test system of experiment [17] is OVCAR-3 ovarian.
The subject of experiment [18] is HS 578T breast.
In experiment [19] the test system is NCI/ADR-RES ovarian.

The panel holds about 83,000 compounds, 20% with a hit somewhere; the sample as a whole holds those more often.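 Activity criterion: percent growth below 10, measured after cells in 96-well plates were exposed to a single compound concentration for 48 hours.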 Values without a mark were called inactive. The source made the active and inactive calls.

Turning to `COc1ccccc1CNCCCN1C(=O)c2ccc3c4c(ccc(c24)C1=O)C(=O)N(CCCNCCCCN)C3=O`, the growth in experiment [1] is -67.9% (active); in [2] it was 8.85% (active); in [3], -39.3% (active); in experiment [4], 11.2%; in experiment [5] it was -1.84% (active); in [6], 7.77% (active). In addition, the growth was 33.7% in [7]; -52% (active) in experiment [8]; 0.762% (active) in experiment [9]; 5.25% (active) in experiment [10]; -8.59% (active) in [11]; -7.98% (active) in experiment [12]. Besides, the growth in experiment [13] is -12.4% (active); in [14] it was -84.9% (active); in experiment [15] it was 14.2%; in [16], 8.53% (active); in experiment [17], -1.35% (active); in experiment [18], -7.25% (active). The growth in experiment [19] is 42.5%.
With `O=C1C=C[C@]2(C[C@@H](c3cccc(C(F)(F)F)c3)O[C@@H](c3cccc(C(F)(F)F)c3)O2)O1`, the growth was -26.7% (active) in [1]; 80.9% in experiment [2]; 0.629% (active) in experiment [3]; -77.3% (active) in experiment [4]; -85.5% (active) in experiment [5]; -49.4% (active) in experiment [6]. Moreover, the growth in [7] is 32.8%; in [8], 31%; in [9] it was 3.17% (active); in experiment [10] it was 9.17% (active); in experiment [11], -2.8% (active); in [12], 38.5%. Besides, the growth was 86.2% in experiment [13]; 48.9% in [14]; 84.9% in experiment [15]; 22.3% in [16]; -33.1% (active) in [17]; -4.02% (active) in [18]. Further, in experiment [19], the growth is 51.3%.
Consider `CN1CCN(C(=O)c2c3c(n4ccccc24)C(=O)c2ncccc2C3=O)CC1`, for which the growth is 80% in [1]; 91.5% in experiment [2]; 45% in experiment [3]; 35.2% in [4]; 89.3% in experiment [5]; 32% in experiment [6]. Besides, the growth in [7] is 35.7%; in [8], 51.5%; in experiment [9] it was 103%; in experiment [10] it was 18%; in [11] it was 57.9%; in experiment [12] it was 68%. Further, the growth is 99.6% in experiment [13]; 72% in [14]; 70% in experiment [15]; 60% in [16]; 7.09% (active) in [17]; 52.5% in experiment [18]. The growth in [19] was 71.5%.
Consider `CCN(CC)CCN1C(=O)c2c(c(C)c3c(oc4cc(O)ccc43)c2C)C1=O`, for which the growth is 108% in [1]; 103% in [2]; 86.9% in experiment [3]; 69.2% in experiment [4]; -92.3% (active) in [5]; 49.5% in experiment [6]. Moreover, the growth in experiment [7] was -92.5% (active); in experiment [8], 101%; in experiment [9] it was -33.6% (active); in experiment [10], -25.3% (active); in experiment [11], -36.3% (active); in [12], -62.6% (active). In addition, the growth in experiment [13] is -38.5% (active); in experiment [14] it was -34.4% (active); in experiment [15] it was 108%; in [16] it was 91.9%; in experiment [17] it was -88% (active); in experiment [18] it was 87.7%. Also, the growth in [19] was 78%.
Regarding `CC1CC(C(C)(C)C)C(=O)C(C(C)(C)C)C1` (configuration not stated), the growth in experiment [1] is 105%; in [2], 101%; in experiment [3], 105%; in experiment [4], 96.2%; in [5], 98.2%; in experiment [6], 105%. The growth was 105% in [7]; 93.4% in [8]; 104% in [9]; 101% in experiment [10]; 111% in experiment [11]; 107% in experiment [12]. Also, the growth in experiment [13] is 99.6%; in experiment [14], 119%; in experiment [15] it was 105%; in experiment [16], 126%; in experiment [17], 118%; in [18], 106%. Besides, in experiment [19], the growth was 114%.
As for `Cc1ccc(CCC(=O)Nc2ncc(Cc3cc(Cl)ccc3Cl)s2)o1`, the growth in experiment [1] was 65%; in [2] it was 41%; in [3], 23.4%; in experiment [4] it was 32%; in experiment [5] it was 57%; in experiment [6], 28.8%. Besides, the growth is 26.2% in experiment [7]; 6.53% (active) in [8]; 14% in experiment [9]; 16.2% in [10]; 19.9% in experiment [11]; 11.8% in experiment [12]. The growth in experiment [13] was 23.2%; in experiment [14], 43.3%; in experiment [15] it was 33.1%; in [16], 17%; in experiment [17], -0.778% (active); in experiment [18] it was 9.73% (active). Besides, the growth in experiment [19] was -4.35% (active).
As for `CC1(C)CC[C@]2(C(=O)N3CCOCC3)CC[C@]3(C)C(=CC[C@@H]4[C@@]5(C)CC[C@H](OC(=O)c6cccnc6)C(C)(C)[C@@H]5CC[C@]43C)[C@@H]2C1`, the growth in [1] is 84.4%; in experiment [2], 88.2%; in experiment [3], 74.4%; in [4] it was 62.9%; in experiment [5], 83%; in experiment [6], 45.3%. Further, the growth is 40.1% in [7]; 70.3% in experiment [8]; 49% in experiment [9]; 53.7% in experiment [10]; 35.5% in [11]; 76.6% in experiment [12]. The growth in experiment [13] is 75.5%; in [14] it was 60.7%; in experiment [15], 88.2%; in experiment [16], 69.7%; in experiment [17] it was 53.2%; in [18], 86.7%. In experiment [19], the growth is 89.9%.
Consider `CC1CC2Oc3ccc(Cl)cc3C(=O)N2O1` (configuration not stated), for which the growth is 98.6% in experiment [1]; 109% in experiment [2]; 105% in experiment [3]; 92.9% in experiment [4]; 96.8% in [5]; 102% in experiment [6]. Besides, the growth was 97.1% in experiment [7]; 86.9% in experiment [8]; 105% in [9]; 98.2% in [10]; 91.1% in experiment [11]; 107% in experiment [12]. For the same molecule, the growth in experiment [13] was 98.7%; in experiment [14], 117%; in experiment [15], 100%; in experiment [16], 125%; in [17], 114%; in experiment [18], 102%. The growth in [19] is 107%.

The values above are taken from PubChem BioAssay (NCI).
